ATXN2 expr inh = inhibitors of ATXN2 expression | HEK-293 ATXN2-luciferase reporter, luminescence, 24 h | Potency, µM (titrated, usually from 57 µM), for the others: at the highest dose activity change, negative = inhibition, actives largely listed as inhibitors | hit rate 0.72% among 360,000 | AID 1745845; note: % is set by controls: 0 for no effect and ±100 for the full control effect; nearly all actives have a fitted effect of over 55% in size
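ATXN2-luciferase reporter cells (luciferase flanked by upstream and downstream ATXN2 gene portions) were treated 24 h at 37 °C with compounds at up to 57 uM. SteadyGlo luminescence gave expression; GF-AFC fluorescence gave viability.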
HepG2 tox-1 = HepG2 cytotoxicity, counter-screen for TGF-b inhibitors. Potency, µM (highest dose often 46.1 µM), for inactives: top-dose activity change, negative = cytotoxicity, hits mostly cytotoxic. HepG2 CAGA-GFP viability, ATP luminescence, 18 h. hit rate 0.76% among 410,000. AID 588856
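HepG2 CAGA-GFP cells (1000/well, DMEM with 1% FBS) received compound, then TGF-beta at 500 pg/mL final, and were incubated 18 hours at 37 degrees C. Viability was read by CellTiter-Glo luminescence. Media-only wells were set as complete cell-killing and DMSO as no toxicity.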
ATXN viability = viability counter-screen for ATXN expression inhibitors. AID 651635. S2 cells (HEK-293 line with an ATXN2-luciferase reporter) viability, CellTiter-Fluor protease fluorescence, 24 h. Potency, µM (series often up to 56.7 µM), hits mostly cytotoxic. hit rate 0.49% among 400,000; note: nearly all actives have a fitted effect of over 40% in size
Gal4-VP16 FLuc = counter-screen for ROR gamma inhibitors: Gal4-VP16 reporter; hit rate 3.5% among 310,000; AID 2546; Potency, µM (titrated, usually from 53.6 µM), for the others: at the highest dose activity, negative = inhibition, hits mostly inhibitors; Drosophila S2 Gal4-VP16 UAS-luciferase, luminescence, 20 h;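 note: Gal4-VP16 expression switched on by copper sulfate through the metallothionein promoter; % is set by controls: 0 for no effect and ±100 for the full control effect; nearly all actives have a fitted effect of over 50% in size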
RORg inh = blocks mouse ROR gamma transcriptional activity. Drosophila S2 Gal4-RORgamma UAS-luciferase reporter, 20 h. P51450. Potency, µM (titrated, usually from 53.6 µM), for inactives: top-dose activity change, negative = inhibition, hits mostly inhibitors. hit rate 5.4% among 310,000; note: % is set by controls: 0 for no effect and ±100 for the full control effect; nearly all actives have a fitted effect of over 60% in size
Target sequence (P51450 whole entry, looked up, the tested form may be a part): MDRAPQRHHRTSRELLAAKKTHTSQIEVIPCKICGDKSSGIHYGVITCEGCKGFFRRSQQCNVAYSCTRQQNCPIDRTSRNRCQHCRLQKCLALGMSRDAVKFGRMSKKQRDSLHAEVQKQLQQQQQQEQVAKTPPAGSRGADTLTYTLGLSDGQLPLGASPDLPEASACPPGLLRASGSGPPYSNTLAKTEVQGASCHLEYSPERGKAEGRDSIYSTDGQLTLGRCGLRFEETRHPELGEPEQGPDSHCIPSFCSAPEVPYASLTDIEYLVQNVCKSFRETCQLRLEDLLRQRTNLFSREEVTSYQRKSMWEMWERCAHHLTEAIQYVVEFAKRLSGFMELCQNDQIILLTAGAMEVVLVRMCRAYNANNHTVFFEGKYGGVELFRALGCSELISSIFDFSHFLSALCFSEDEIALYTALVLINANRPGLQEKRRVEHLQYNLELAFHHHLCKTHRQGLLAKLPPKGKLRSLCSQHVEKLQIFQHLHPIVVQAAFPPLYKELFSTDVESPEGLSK
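Stable Schneider cell line, Gal4 DNA-binding domain fused to ROR gamma, UAS-luciferase. Cmpd 1 hr RT → CuSO4 700 uM final → 20 hr RT → luciferase reagent 10 min → luminescence.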
TGFb inhibitor = inhibitors of TGF-b signaling; Potency, µM (doses to about 46.1 µM), without a hit: top-dose activity, negative = inhibition, hits mostly inhibitors; HepG2 CAGA-GFP TGF-b/SMAD3 reporter, GFP fluorescence, 18 h; TGF-beta stimulated, 500 pg/mL final; hit rate 1.2% among 410,000; AID 588855; note: % is set by controls: 0 for no effect and ±100 for the full control effect; nearly all actives have a fitted effect of over 65% in size
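First, reporter cells (HEPG2 CAGA-GFP) rested 2 h at 37 degrees C. Next, compounds were pinned in and TGF-beta added to 500 pg/mL final. After 18 h, GFP was imaged per cell and summed per well.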
TGFb CAGA inh = TGF-b pathway inhibition, cherry-pick retest; HepG2 CAGA-GFP TGF-b reporter, GFP fluorescence, 18 h; cells stimulated with TGF-beta, 500 pg/mL; shares compounds with TGFb inhibitor; Potency, µM (highest dose often 46.1 µM), for inactives: at the highest dose activity, negative = inhibition, actives largely listed as inhibitors; hit rate 63% among 1,600; AID 720534; note: % is set by controls: 0 for no effect and ±100 for the full control effect; nearly all actives have a fitted effect of over 65% in size
HepG2 tox-2 = counter-screen for TGF-b inhibitors: cytotoxicity in HepG2 cells | Potency, µM (series often up to 46.1 µM), for inactives: at the highest dose activity, negative = cytotoxicity, most hits filed as inhibitors | shares compounds with TGFb inhibitor | HepG2 CAGA-GFP viability, ATP luminescence, 18 h; cells stimulated with TGF-beta, 500 pg/mL | hit rate 27% among 1,600 | AID 720535; note: % is set by controls: 0 for no effect and ±100 for the full control effect; nearly all actives have a fitted effect of over 70% in size
CCL64 TGFb inh = orthogonal confirmation of TGF-b inhibitors in CCL64 cells; AID 720536; Potency, µM (series often up to 46.1 µM), inactives show top-dose activity, negative = inhibition, actives largely listed as inhibitors; CCL64 CAGA-GFP reporter, TGF-b stimulated, GFP fluorescence, 18 h; shares compounds with TGFb inhibitor; hit rate 41% among 1,600; note: nearly all actives have a fitted effect of over 65% in size
TGFb COP inh = blocks TGF-b signaling in HepG2 COP reporter; shares compounds with TGFb inhibitor; HepG2 COP-GFP TGF-b reporter, GFP fluorescence, 18 h; cells stimulated by added recombinant TGF-beta; Potency, µM (titrated, usually from 46.1 µM), inactives show top-dose activity, negative = inhibition, usual class: inhibitors; hit rate 3% among 1,600; AID 720537; note: nearly all actives have a fitted effect of over 70% in size
The depositor's hits bear a star; i = inactive; ? = inconclusive; · = not tested or not shown; [ ] = dose if it differs, or a comment. Hits are enriched below; roughly 6.3% of the tested compounds scored in any of these assays. Calls come from the whole dose curve; as a rule, active = well fitted curve in the direction sought with a large enough effect; inconclusive = small, poorly fitted or top-dose-only effect, or another doubt; inactive = no such curve, though single readings can be large; an effect the other way counts as inactive or inconclusive. Potency is the fitted concentration of half-maximal effect.

SMILES | ATXN2 expr inh | HepG2 tox-1 | ATXN viability | Gal4-VP16 FLuc | RORg inh | TGFb inhibitor | TGFb CAGA inh | HepG2 tox-2 | CCL64 TGFb inh | TGFb COP inh
CC(C)C[C@H]1CNC(=S)N1C[C@H]1CCCN1C[C@H](Cc1ccc(O)cc1)N1C[C@H](CC(C)C)N(CC2CCCCCC2)C1=S | ? | -23% | 10µM* | · | · | 6.3µM* | 4.6µM* | ? | 10µM* | 25%
O=C(Nc1ccc(C(F)(F)F)cc1)N1CCN(c2ccnc3cc(Cl)ccc23)CC1 | ? | 19% | ? | -8% | 3% | 11µM* | 23µM* | ? | ? | 73%
O=C(c1ccccc1-n1cccn1)N1CCOc2ccc(CN3CCOCC3)cc2C1 | · | · | i | · | · | · | · | · | · | ·
Cc1cccc(NC2=C(Cl)C(=O)OC2OC(C)C)c1 (configuration not stated) | · | -15% | i | 29% | -4% | 0% | · | · | · | ·
Oc1c(C(c2ccccc2Cl)N2CCCC2)ccc2cccnc12 (configuration not stated) | · | -64% | i | -80% | 1.6µM* | 0.45µM* | ? | ? | ? | -20%
CCCCNC(=O)CSc1nc2ccccc2nc1Cc1ccccc1 | -2% | -31% | i | · | · | 6% | · | · | · | ·
COc1ccc2c(C)nc(Nc3nc(-c4ccccc4)cc(=O)[nH]3)nc2c1 | -44% | -59% | ? | 4µM* | 4.5µM* | 4µM* | 2.3µM* | 5.8µM* | ? | 16%
CC1C(c2ccccc2)OCCN1C(=S)NC(=O)c1ccccc1 (configuration not stated) | · | -25% | i | · | · | 3% | · | · | · | ·
Cc1ccsc1/C=N/NC(=O)Nc1ccccc1 | 45%[11.3 µM] | -10% | i | ? | 41% | -3% | · | · | · | ·
COc1cc2c(cc1OC)CN(CCc1ccc(NC(=O)c3cc(OC)c(OC)cc3NC(=O)c3cnc4ccccc4c3)cc1)CC2 | -26% | · | · | · | · | · | · | · | · | ·
CCC1CCCCN1S(=O)(=O)c1ccc(NC(=O)c2nc(S(C)(=O)=O)ncc2Cl)cc1 (configuration not stated) | 16µM* | 4µM* | 13µM* | 4µM* | 3.2µM* | 4.5µM* | 3.7µM* | 6.5µM* | 2.1µM* | 9.2µM*
C=CCNC(=O)c1ccc2c3n(nc2c1)-c1ccc(Cl)cc1CO3 | 9% | -31% | ? | · | · | -22% | · | · | · | ·
COc1ccc(C(=O)NN(C)c2nc(C(F)(F)F)nc3ccccc23)cc1 | 27% | -23% | ? | ? | 3.2µM* | ? | ? | -16% | ? | -15%
CCn1c(N)nc2c1c(=O)n(C)c(=O)n2C | -6% | 3% | i | 15% | -19% | 3% | · | · | · | ·
O=C1C=C(O)CC(c2ccc(Cl)cc2)C1 (configuration not stated) | 4% | -1% | i | -1% | 11% | -4% | · | · | · | ·
CCOc1cccc(CNn2cnnc2)c1OCc1ccccc1Cl | 2% | 1% | i | -3% | -10% | 23% | · | · | · | ·
COc1ccc(-c2noc(CC(=O)N(C)c3cc(Cl)c(OC)cc3OC)n2)cc1 | · | -4% | · | · | · | 1% | · | · | · | ·
O=C(CSc1n[nH]c(-c2ccccc2)n1)Nc1ncccn1 | -8%[11.3 µM] | 5% | i | -5% | -2% | -16% | · | · | · | ·
COC(=O)[C@@H]1CCCN1C(=O)c1cc(NC(=O)C2CCC2)c2c(c1)nc(-c1ccncc1)n2C | · | · | i | · | · | · | · | · | · | ·
ClCCn1cnc2c(SCc3ccccc3)ncnc21 | 125% | -9% | i | · | · | -5% | · | · | · | ·
CC(C)C[C@H](NC(=O)CNC(=O)[C@H](Cc1ccc(O)cc1)NC(=O)[C@H](CO)NC(=O)[C@H](Cc1c[nH]c2ccccc12)NC(=O)[C@H](Cc1cnc[nH]1)NC(=O)[C@@H]1CCC(=O)N1)C(=O)N[C@@H](CCCN=C(N)N)C(=O)N1CCC[C@H]1C(=O)NCC(N)=O (stereo in doubt) | -5% | · | i | · | · | · | · | · | · | ·
CC(C)(O)C(=O)NNC(=S)NCc1ccco1 | · | -12% | i | 6% | 40% | -17% | · | · | · | ·
COc1ccc(NC(=S)N(CCCN2CCCC2)Cc2cccn2Cc2ccc(Cl)cc2)cc1Cl | · | 6.3µM* | · | -4% | ? | 3.2µM* | ? | ? | ? | -1%
COc1ccc(CNC(=O)c2nc(SCc3ccc(C)cc3)ncc2Cl)cc1 | · | -37% | · | · | · | ? | · | · | · | ·
